Compounds without any hit were thinned out: in the full panel of roughly 83,000, 20% have a hit.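 Single-dose data. Exposure time 48 hours. Values below 10 considered active.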 A number with no mark means an inactive call. Activity calls are given as the source filed them.
System: MDA-MB-468 breast
Assay: NCI-60 one-dose screen, 48 h (100 = growth as untreated, 0 = no growth, -100 = all killed)
Conditions: 10 µM unless noted

| SMILES | growth |
| --- | --- |
| C=C1C(=O)O[C@H]2[C@H]1CC/C(Cn1cc(-c3ccc(OC)cc3)nn1)=C\CC[C@@]1(C)O[C@@H]21 | -42.8% (active) |
| O=C1CCC2=C3C4CCCCC4C(=O)C4CCCC(OC2C1)C34 (stereo not given) | 33.3% |
| Oc1c(Cl)cc(Cl)c2ccc(Cn3cc(-c4cccc(C(F)(F)F)c4)nn3)nc12 | 56.4% |
| O=c1[nH][nH]c(=O)c2cc([N+](=O)[O-])ccc12 | 109% |
| Nc1cc2ccccc2c(O)c1O | -3.32% (active) |
| C=C1C(=O)O[C@H]2[C@H]1CC/C(COC(=O)NCCc1c[nH]c3ccc(Cl)cc13)=C\CC[C@@]1(C)O[C@@H]21 | -59% (active) |
| O=C(Nc1ccc2ccccc2c1)c1cc2ccccc2cc1O | 123% |
| FC(F)(F)c1ccc2c(c1)Sc1ccccc1N2 | 102% |
| CC(=O)OCC(=O)[C@@]1(O)CC[C@H]2[C@@H]3CCC4=CC(=O)CC[C@]4(C)[C@@]3(F)[C@@H](O)C[C@@]21C | 121% |
| Cc1ccc(NCN2C(=O)c3ccccc3C2=O)c(C)n1 | 98.5% |
| O=C(Nc1ccc(Cl)c(Cl)c1)OCc1ccco1 | 0.972% (active) |
| O=S(=O)(c1ccccc1)N1CCCN(c2nc(-c3ccccc3)nc3nc(-c4ccccc4)oc23)CC1 | 116% |
| O=[N+]([O-])c1cccc(-c2ncc(-c3ccc(Cl)cc3Cl)[nH]2)c1 | 47.6% |
| FC(F)(F)c1nn[nH]n1 | 99% |
| O=S(=O)(NCCNc1nccc(-c2c(-c3cccc(O)c3)nc3occn23)n1)c1ccccc1 | 88.4% |
